Assay results: the supplement of paper PMC6992640
Where a name gives a salt, the structure may show the parent alone. ± gives the standard deviation of the averaged measurements.

Tests used:
Experiment in all cases: cell viability (% of vehicle); higher = less cytotoxic
Settings in all cases: 10 µM; 72 h
[1] = tested on: HCI01 (cells of a triple-negative basal-like breast cancer xenograft)
[2] = tested on: HCI03 (cells of an ER-positive luminal breast cancer xenograft)
[3] = tested on: HCI09 (cells of a triple-negative luminal androgen receptor type breast cancer xenograft)
[4] = tested on: HCI11 (cells of an ER-positive luminal breast cancer xenograft)
[5] = tested on: HCI13 (cells of an ER-positive luminal breast cancer xenograft)
[6] = tested on: HCI16 (cells of a triple-negative basal-like breast cancer xenograft)
[7] = tested on: UCD52 (cells of a triple-negative basal-like breast cancer xenograft)
[8] = tested on: WHIM2 (cells of a triple-negative basal-like breast cancer xenograft)
[9] = tested on: WHIM30 (cells of a triple-negative basal-like breast cancer xenograft)
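Further: PDX cells carrying CMV promoter-driven luciferase, viability read as total photon flux per second by IVIS imaging following D-luciferin, vehicle control 0.1% DMSO.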

SMILES	cell viability [1]	cell viability [2]	cell viability [3]	cell viability [4]	cell viability [5]	cell viability [6]	cell viability [7]	cell viability [8]	cell viability [9]
O=C(O)CCC(=O)O.O=C(OC1CN2CCC1CC2)N1CCc2ccccc2C1c1ccccc1 (configuration not stated) [Solifenacin succinate]	90.4 ± 10	107	91.8 ± 7	86.9	118 ± 9.5	104	57.36 ± 0.49	76.8 ± 2.9	87.6 ± 3.7
CCC1=C(C)CN(C(=O)NCCc2ccc(S(=O)(=O)NC(=O)NC3CCC(C)CC3)cc2)C1=O (configuration not stated) [Glimepiride]	158 ± 17	123	86.6 ± 14	147	93.2 ± 11	158	129 ± 3.5	105 ± 6.7	164.4 ± 0.77
Br.CN(C)CCC[C@]1(c2ccc(F)cc2)OCc2cc(C#N)ccc21 [Citalopram hydrobromide]	103 ± 25	138	93.7 ± 14	108	103 ± 6.7	129	106 ± 9	94.2 ± 24	87.9 ± 8.7
CCC(C(C)O)n1ncn(-c2ccc(N3CCN(c4ccc(OCC5COC(Cn6cncn6)(c6ccc(F)cc6F)C5)cc4)CC3)cc2)c1=O (configuration not stated) [Posaconazole]	123 ± 2.6	78	59.1 ± 18	64.1	79.9 ± 3.4	94.5	74.8 ± 6.6	86.8 ± 13	105 ± 18
CC(OC1OCCN(Cc2nc(=O)n(P(=O)(O)O)[nH]2)C1c1ccc(F)cc1)c1cc(C(F)(F)F)cc(C(F)(F)F)c1.CNCC(O)C(O)C(O)C(O)CO.CNCC(O)C(O)C(O)C(O)CO (configuration not stated) [Fosaprepitant dimeglumine salt]	67.4 ± 51	103	52.4 ± 27	85.1	76.2 ± 6.3	91.7	57.2 ± 7.3	79.7 ± 44	109 ± 2.4
CNC(=O)c1ccc(N2C(=S)N(c3ccc(C#N)c(C(F)(F)F)c3)C(=O)C2(C)C)cc1F [MDV3100 (Enzalutamide)]	115 ± 11	138	104.5 ± 0.14	96.1	94.3 ± 22	107	117 ± 6	97.9 ± 3.6	157 ± 1.9
Cl.NC1=NCC2c3ccccc3Cc3ccccc3N12 (configuration not stated) [Epinastine HCl]	102 ± 1.5	94.8	82.5 ± 4.8	95.5	79.4 ± 1.9	118	79 ± 1.4	96.5 ± 8.4	89.3 ± 7
Nc1cccc2c1CN(C1CCC(=O)NC1=O)C2=O (configuration not stated) [Lenalidomide (CC-5013)]	111 ± 4.1	107	85.5 ± 10	102	80.5 ± 0.91	101	80.5 ± 12	78.6 ± 3.5	134 ± 6.6
CCc1nc(N)nc(N)c1-c1ccc(Cl)cc1 [Pyrimethamine]	111 ± 6.4	129	81.6 ± 8.9	121	105 ± 12	109	75.2 ± 2.4	119 ± 4.7	104 ± 1.9
CN(C)CCC(c1ccc(Cl)cc1)c1ccccn1.O=C(O)C=CC(=O)O (configuration not stated) [Chlorpheniramine Maleate]	157 ± 40	115	108 ± 13	97	178 ± 38	126	79.7 ± 2.5	82.8 ± 11	127 ± 12
O=C(O)c1ccccc1O [Salicylic acid]	106 ± 7.3	114	138 ± 62	116	99.1 ± 7	98.3	120 ± 16	95.1 ± 13	118 ± 23
Cc1ccc(Nc2nccc(N(C)c3ccc4c(C)n(C)nc4c3)n2)cc1S(N)(=O)=O.Cl [Pazopanib Hydrochloride]	123 ± 20	101	77.01 ± 0.6	96.8	75.6 ± 13	134	94.9 ± 13	127 ± 32	76.7 ± 5.5
CN1CCN(C2=c3ccccc3=Nc3ccc(Cl)cc3N2)CC1 [Clozapine]	95.4 ± 14	130	101 ± 11	87.2	106 ± 1.6	123	83.6 ± 11	85.298 ± 0.078	122 ± 15
CNCC(O)c1ccc(O)c(O)c1.Cl (configuration not stated) [Epinephrine HCl]	102 ± 3.8	112	91.6 ± 15	76.6	118 ± 17	119	118 ± 11	142 ± 3.3	100 ± 1.1
CC(C)n1c(C=CC(O)CC(O)CC(=O)O)c(-c2ccc(F)cc2)c2ccccc21 (configuration not stated) [Fluvastatin]	91.2 ± 13	130	65.7 ± 18	162	192 ± 10	109	59.3 ± 12	48.9 ± 2.5	139 ± 14
CC(=O)N(CC(O)CO)c1c(I)c(C(=O)NCC(O)CO)c(I)c(C(=O)NCC(O)CO)c1I (configuration not stated) [Iohexol]	117 ± 33	116	96.5 ± 2.9	83.2	133 ± 9.7	122	101 ± 6.7	99.2 ± 2.7	95.9 ± 8.9
CNCC(O)C(O)C(O)C(O)CO.Cc1c(Nc2ncccc2C(=O)O)cccc1C(F)(F)F [Flunixin Meglumin]	135 ± 49	120	141 ± 44	103	133 ± 14	105	77.6 ± 16	130 ± 17	107 ± 2.9
COc1cc(C2Oc3cc(C4Oc5cc(O)cc(O)c5C(=O)C4O)ccc3OC2CO)ccc1O (configuration not stated) [Silymarin]	111 ± 32	129	102 ± 19	89.4	127 ± 3.3	116	107.79 ± 0.095	93.6 ± 18	91.7 ± 2
CN1CCC(=C2c3ccccc3CCc3sccc32)CC1.O=C(O)CC(O)C(=O)O [Pizotifen Malate]	100 ± 41	105	74.7 ± 3.8	97.9	167 ± 21	111	82.7 ± 2.5	68.9 ± 11	173.9 ± 0.85

SMILES	cell viability [1]	cell viability [2]	cell viability [3]	cell viability [4]	cell viability [5]	cell viability [6]	cell viability [7]	cell viability [8]	cell viability [9]
Cl.O=C1CC2(CCCC2)CC(=O)N1CCCCN1CCN(c2ncccn2)CC1 [Buspirone HCl]	110 ± 16	95.5	91.3 ± 8.6	101	76.7 ± 2	119	106 ± 3.5	104.3 ± 0.12	90.4 ± 8.1
CC(C[N+](C)(C)C)OC(N)=O.[Cl-] (configuration not stated) [Bethanechol chloride]	86.3 ± 5.2	88	90.8 ± 12	82.5	104 ± 14	101	100 ± 5.9	105 ± 6.2	79.4 ± 1.9
OCC(O)CN1CCN(c2ccccc2)CC1 (configuration not stated) [Dropropizine]	97.2 ± 14	129	89.7 ± 11	90.3	66 ± 10	94.3	98.7 ± 2.5	99.3 ± 20	101.7 ± 0.4
O=C(O)CCNC(=O)c1ccc(/N=N/c2ccc(O)c(C(=O)O)c2)cc1 [Balsalazide]	96.3 ± 18	120	87.6 ± 1.2	91.1	120 ± 6.3	114	93.5 ± 10	98.8 ± 15	110 ± 6.1
NC(=O)Cc1cccc(C(=O)c2ccccc2)c1N [Nepafenac]	117 ± 21	101	94.6 ± 3.9	95.4	84.1 ± 5.7	94.2	104 ± 1.5	159 ± 69	136 ± 14
CC(=O)N[C@H](Cc1ccc2ccccc2c1)C(=O)N[C@H](Cc1ccc(Cl)cc1)C(=O)N[C@H](Cc1cccnc1)C(=O)N[C@@H](CO)C(=O)N[C@@H](Cc1ccc(O)cc1)C(=O)N[C@H](CCCNC(N)=O)C(=O)N[C@@H](CC(C)C)C(=O)N[C@@H](CCCNC(=N)N)C(=O)N1CCC[C@H]1C(=O)N[C@H](C)C(N)=O [Cetrorelix]	111 ± 16	131	96.7 ± 19	102	190 ± 48	151	96.1 ± 7	122 ± 61	132 ± 7.8
CC1OC(OC2C(CO)OC(OC3C(CO)OC(O)C(O)C3O)C(O)C2O)C(O)C(O)C1NC1C=C(CO)C(O)C(O)C1O (configuration not stated) [Acarbose]	112 ± 9.7	109	99 ± 8.6	88.2	117 ± 12	78.5	93.3 ± 9.7	86 ± 17	104 ± 29
COc1c(N2CC3CCCNC3C2)c(F)cc2c(=O)c(C(=O)O)cn(C3CC3)c12.Cl (configuration not stated) [Moxifloxacin HCl]	132 ± 5.7	124	97.1 ± 3.3	120	113 ± 14	114	133 ± 11	92.3 ± 8.9	134 ± 16
CC12CCC3c4ccc(OC(=O)c5ccccc5)cc4CCC3C1CCC2O (configuration not stated) [Estradiol Benzoate]	123.5 ± 0.41	131	79.7 ± 1.4	84.7	191 ± 13	126	83.6 ± 14	132 ± 29	138 ± 13
Nc1ccn(C2OC(CO)C(O)C2(F)F)c(=O)n1 (configuration not stated) [Gemcitabine]	70.3 ± 11	95.9	75.1 ± 9.5	112	118 ± 5.3	64.7	100.6 ± 0.62	78.9 ± 22	119 ± 12
CC(C)c1nc(CN(C)C(=O)NC(CCN2CCOCC2)C(=O)NC(CCC(Cc2ccccc2)NC(=O)OCc2cncs2)Cc2ccccc2)cs1 (configuration not stated) [Cobicistat (GS-9350)]	83.3 ± 3.6	74.2	53.3 ± 17	52.3	64.4 ± 11	128	67 ± 4.4	78.1 ± 3.2	96.6 ± 3.7
CC(=O)N1CCN(c2ccc(OCC3COC(Cn4ccnc4)(c4ccc(Cl)cc4Cl)O3)cc2)CC1 (configuration not stated) [Ketoconazole]	188 ± 14	143	36.4 ± 2.8	102	76 ± 1.8	122	55.8 ± 5.3	172 ± 25	122 ± 10
COC(=O)C1CC2=CC(=O)CCC2(C)C23OC2CC2(C)C(CC[C@]24CCC(=O)O4)C13 (some centres not stated) [Epleremone]	90.4 ± 5.2	105	100 ± 24	90.1	94.7 ± 9.2	116	100 ± 7.6	108 ± 4.6	114 ± 3.4
CC(=O)SCC(Cc1ccccc1)C(=O)NCC(=O)OCc1ccccc1 (configuration not stated) [Racecadotril]	106 ± 19	111	92.8 ± 9.8	93.3	114 ± 8.9	104	65.6 ± 16	92.8 ± 1.4	79.3 ± 9
CN1CCN(c2cc3c(cc2F)c(=O)c(C(=O)O)cn3-c2ccc(F)cc2)CC1 [Difloxacin HCl]	60.2 ± 1	84.7	53.6 ± 2	190	115 ± 8.6	94.8	116 ± 9.9	71.6 ± 21	130 ± 23
Cc1onc(-c2ccccc2)c1-c1ccc(S(N)(=O)=O)cc1 [Valdecoxib]	126 ± 28	126	85.3 ± 11	98	109 ± 1.1	99.8	74 ± 11	95.5 ± 4.2	78.92 ± 0.35
NS(=O)(=O)Cc1noc2ccccc12 [Zonisamide]	96.13 ± 0.4	136	90 ± 5	108	117 ± 18	99.1	130 ± 16	92.9 ± 7.1	129 ± 3.9
O=c1nc[nH]c2c1ncn2C1CCC(CO)O1 (configuration not stated) [Didanosine]	105.3 ± 0.26	139	95.4 ± 7	118	99.18 ± 0.8	90.8	96.8 ± 9.7	98.5 ± 22	90.6 ± 1.1
CS(=O)(=O)c1ccc(C(=O)Nc2ccc(Cl)c(-c3ccccn3)c2)c(Cl)c1 [GDC-0449 (Vismodegib)]	109 ± 40	94.4	69.5 ± 20	104	105 ± 7.7	83.4	67.1 ± 1.8	111 ± 5.5	133 ± 2.4
